About 7,900 targets were measured; listed, in parts, are those with a hit and a random draw of the rest. About 0.6% of all pairs of compound and target were hits. Unmarked numbers belong to inactive results.
Tests used:
Assay in all cases: log2 fold change, soluble protein after heating vs DMSO (PISA); higher = thermal stabilisation; K562 cells, 10 uM, 30 min; active = over 0.2 and 3.5 SD of the protein, either way, in both replicates (recomputed)
[1] = compound: CC1=C(C=C(C=C1)NC(=O)C2=CC(=CC=C2)C(C)(C)C#N)NC3=CC4=C(C=C3)N=CN(C4=O)C
Method in brief: (§1)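 Aliquots of K562 cells (2×10^6 cells/mL) treated with 10 μM compound for 30 min were heated for 3 min over 48°C-58°C. After pooling and extraction in PBS with 0.5% NP-40 at 4°C, soluble protein from a 21,000xg, 90 min spin was quantified by TMTpro 16plex LC-MS/MS with channel sums equalised. Thermal stability is expressed against control samples, from duplicates, as a log2 fold change.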

[2] = compound: CC1=C(C=C(C=C1)NC(=O)C2=CC(=CC=C2)N(C)C)NC(=O)C3=CC=C(C=C3)O
Method in brief: as §1

[3] = compound: CC1=CC=C(C=C1)SC2=C3C=C(SC3=CN=C2)C(=O)N
Method in brief: as §1

[4] = compound: CC1=NC(=CC=C1)C2=C(N=C(N2)C(C)(C)C)C3=CC4=NC=CN=C4C=C3
Method in brief: as §1

Nexturastat A = compound: CCCCN(Cc1ccc(C(=O)NO)cc1)C(=O)Nc1ccccc1 [Nexturastat A]
Method in brief: as §1

vemurafenib = compound: CCCS(=O)(=O)Nc1ccc(F)c(C(=O)c2c[nH]c3ncc(-c4ccc(Cl)cc4)cc23)c1F [vemurafenib]
Method in brief: as §1

[5] = compound: CCCS(=O)(=O)Nc1ccc(F)c(C(=O)c2c[nH]c3ncc(Cl)cc23)c1F
Method in brief: as §1

[6] = compound: CCCc1cc(C)[nH]c(=O)c1CNC(=O)c1cc(-c2ccnc(N3CCN(C)CC3)c2)cc2c1cnn2C(C)C
Method in brief: as §1

givinostat = compound: CCN(CC)Cc1ccc2cc(COC(=O)Nc3ccc(C(=O)NO)cc3)ccc2c1 [givinostat]
Method in brief: as §1

barasertib = compound: CCN(CCCOc1ccc2c(Nc3cc(CC(=O)Nc4cccc(F)c4)[nH]n3)ncnc2c1)CCOP(=O)(O)O [barasertib]
Method in brief: as §1

[7] = compound: CC[C@@H]1C(=O)N(C)c2cnc(Nc3ccc(C(=O)NC4CCN(C)CC4)cc3OC)nc2N1C1CCCC1
Method in brief: as §1

volasertib = compound: CC[C@@H]1C(=O)N(C)c2cnc(Nc3ccc(C(=O)N[C@H]4CC[C@H](N5CCN(CC6CC6)CC5)CC4)cc3OC)nc2N1C(C)C [volasertib]
Method in brief: as §1

[8] = compound: CC[C@H](C)N1C=C(C2=C(C=C(C=C21)C3=CN=C(C=C3)N4CCNCC4)C(=O)NCC5=C(C=C(NC5=O)C)C)C
Method in brief: as §1

epoxomicin = compound: CC[C@H](C)[C@@H](C(=O)N[C@@H]([C@@H](C)O)C(=O)N[C@@H](CC(C)C)C(=O)[C@]1(CO1)C)NC(=O)[C@H]([C@@H](C)CC)N(C)C(=O)C [epoxomicin]
Method in brief: as §1

[9] = compound: CCn1c(C(=O)N(C2CC2)C2CC2)cc2c3c(ncn3C)c(Nc3cc(C)n(C)n3)nc21
Method in brief: as §1

[10] = compound: CCn1cc(-c2ccnc3[nH]c(-c4cccc(CN(C)C)c4)cc23)c(-c2ccc(NC(=O)N(C)C)cc2)n1
Method in brief: as §1

[11] = compound: CN(C)CC(=O)Nc1ccc2[nH]c(=O)c3ccccc3c2c1
Method in brief: as §1

rosiglitazone = compound: CN(CCOC1=CC=C(C=C1)C[C@H]2C(=O)NC(=O)S2)C3=CC=CC=N3 (racemic) [rosiglitazone]
Method in brief: as §1

[12] = compound: CN1C2=C(C3=C1C(=O)N(N=C3)CC4=CC(=CC=C4)N)SC(=C2)S(=O)C
Method in brief: as §1

[13] = compound: CN1CCC(CNc2ccc3ncc(-c4cccc(OC(F)(F)F)c4)n3n2)CC1
Method in brief: as §1

Chain of UniProt Q86TP1 (Q86TP1 whole entry, looked up): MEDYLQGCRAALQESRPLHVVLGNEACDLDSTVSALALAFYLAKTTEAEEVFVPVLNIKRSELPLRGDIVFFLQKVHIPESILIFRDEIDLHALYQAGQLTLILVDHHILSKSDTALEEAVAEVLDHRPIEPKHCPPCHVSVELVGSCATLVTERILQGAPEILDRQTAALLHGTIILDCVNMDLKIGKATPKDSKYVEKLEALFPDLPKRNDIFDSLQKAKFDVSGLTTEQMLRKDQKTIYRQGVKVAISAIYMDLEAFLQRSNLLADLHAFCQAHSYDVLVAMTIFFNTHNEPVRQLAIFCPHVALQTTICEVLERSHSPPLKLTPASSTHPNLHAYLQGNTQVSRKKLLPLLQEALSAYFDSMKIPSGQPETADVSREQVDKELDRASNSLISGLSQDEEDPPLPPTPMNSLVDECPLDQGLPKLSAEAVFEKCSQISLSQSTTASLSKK
Chain of UniProt Q13362 (Q13362 whole entry, looked up): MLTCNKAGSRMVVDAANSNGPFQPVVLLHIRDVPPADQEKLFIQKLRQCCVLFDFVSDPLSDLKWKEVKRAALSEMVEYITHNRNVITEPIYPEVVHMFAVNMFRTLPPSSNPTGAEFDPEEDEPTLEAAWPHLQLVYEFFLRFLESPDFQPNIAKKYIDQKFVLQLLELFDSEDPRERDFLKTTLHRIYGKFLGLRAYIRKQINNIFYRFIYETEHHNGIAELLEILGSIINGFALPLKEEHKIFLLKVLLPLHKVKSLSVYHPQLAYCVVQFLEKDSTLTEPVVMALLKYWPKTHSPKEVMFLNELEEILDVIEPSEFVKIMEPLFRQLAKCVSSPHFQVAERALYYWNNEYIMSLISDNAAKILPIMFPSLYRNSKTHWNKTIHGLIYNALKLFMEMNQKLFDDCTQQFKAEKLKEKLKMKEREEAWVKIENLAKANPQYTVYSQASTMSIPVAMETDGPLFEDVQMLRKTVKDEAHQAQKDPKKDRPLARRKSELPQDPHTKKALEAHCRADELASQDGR
Chain of UniProt P11216 (P11216 whole entry, looked up): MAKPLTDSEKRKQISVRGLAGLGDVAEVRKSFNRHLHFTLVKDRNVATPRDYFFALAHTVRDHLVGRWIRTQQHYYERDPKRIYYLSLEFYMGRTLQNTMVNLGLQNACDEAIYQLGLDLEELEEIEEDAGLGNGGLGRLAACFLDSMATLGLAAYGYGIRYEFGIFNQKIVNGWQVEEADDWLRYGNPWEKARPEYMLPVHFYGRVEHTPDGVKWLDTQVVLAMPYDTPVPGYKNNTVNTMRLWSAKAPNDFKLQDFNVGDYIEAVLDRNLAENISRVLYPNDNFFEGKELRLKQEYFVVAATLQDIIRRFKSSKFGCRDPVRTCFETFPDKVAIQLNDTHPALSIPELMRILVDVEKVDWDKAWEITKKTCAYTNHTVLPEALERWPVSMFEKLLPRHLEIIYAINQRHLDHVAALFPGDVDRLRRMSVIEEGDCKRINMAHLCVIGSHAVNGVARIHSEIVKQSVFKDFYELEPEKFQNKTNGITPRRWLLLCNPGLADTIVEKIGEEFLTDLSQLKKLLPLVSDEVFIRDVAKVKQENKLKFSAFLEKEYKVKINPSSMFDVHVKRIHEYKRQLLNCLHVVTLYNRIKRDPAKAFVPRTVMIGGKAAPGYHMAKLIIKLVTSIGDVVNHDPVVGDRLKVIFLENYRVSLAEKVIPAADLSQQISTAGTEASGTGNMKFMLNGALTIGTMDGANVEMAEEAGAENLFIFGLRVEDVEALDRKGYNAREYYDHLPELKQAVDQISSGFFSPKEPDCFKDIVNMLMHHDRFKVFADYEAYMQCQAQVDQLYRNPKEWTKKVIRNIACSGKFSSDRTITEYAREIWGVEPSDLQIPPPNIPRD
Chain of UniProt P42785 (P42785 whole entry, looked up): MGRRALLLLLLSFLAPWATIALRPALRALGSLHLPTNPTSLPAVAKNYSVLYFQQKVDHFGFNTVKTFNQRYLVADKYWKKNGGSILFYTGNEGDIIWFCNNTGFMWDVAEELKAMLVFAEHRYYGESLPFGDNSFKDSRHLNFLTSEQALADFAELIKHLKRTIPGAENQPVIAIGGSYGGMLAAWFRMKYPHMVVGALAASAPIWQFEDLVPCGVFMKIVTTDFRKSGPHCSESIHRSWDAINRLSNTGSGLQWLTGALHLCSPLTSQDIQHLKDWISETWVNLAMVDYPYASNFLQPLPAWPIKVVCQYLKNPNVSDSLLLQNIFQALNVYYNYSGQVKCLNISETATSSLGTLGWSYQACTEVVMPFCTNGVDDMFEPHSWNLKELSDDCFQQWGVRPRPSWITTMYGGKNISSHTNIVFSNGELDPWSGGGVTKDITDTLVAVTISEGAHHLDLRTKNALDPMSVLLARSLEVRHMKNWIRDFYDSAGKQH
Chain of UniProt Q13200 (Q13200 whole entry, looked up): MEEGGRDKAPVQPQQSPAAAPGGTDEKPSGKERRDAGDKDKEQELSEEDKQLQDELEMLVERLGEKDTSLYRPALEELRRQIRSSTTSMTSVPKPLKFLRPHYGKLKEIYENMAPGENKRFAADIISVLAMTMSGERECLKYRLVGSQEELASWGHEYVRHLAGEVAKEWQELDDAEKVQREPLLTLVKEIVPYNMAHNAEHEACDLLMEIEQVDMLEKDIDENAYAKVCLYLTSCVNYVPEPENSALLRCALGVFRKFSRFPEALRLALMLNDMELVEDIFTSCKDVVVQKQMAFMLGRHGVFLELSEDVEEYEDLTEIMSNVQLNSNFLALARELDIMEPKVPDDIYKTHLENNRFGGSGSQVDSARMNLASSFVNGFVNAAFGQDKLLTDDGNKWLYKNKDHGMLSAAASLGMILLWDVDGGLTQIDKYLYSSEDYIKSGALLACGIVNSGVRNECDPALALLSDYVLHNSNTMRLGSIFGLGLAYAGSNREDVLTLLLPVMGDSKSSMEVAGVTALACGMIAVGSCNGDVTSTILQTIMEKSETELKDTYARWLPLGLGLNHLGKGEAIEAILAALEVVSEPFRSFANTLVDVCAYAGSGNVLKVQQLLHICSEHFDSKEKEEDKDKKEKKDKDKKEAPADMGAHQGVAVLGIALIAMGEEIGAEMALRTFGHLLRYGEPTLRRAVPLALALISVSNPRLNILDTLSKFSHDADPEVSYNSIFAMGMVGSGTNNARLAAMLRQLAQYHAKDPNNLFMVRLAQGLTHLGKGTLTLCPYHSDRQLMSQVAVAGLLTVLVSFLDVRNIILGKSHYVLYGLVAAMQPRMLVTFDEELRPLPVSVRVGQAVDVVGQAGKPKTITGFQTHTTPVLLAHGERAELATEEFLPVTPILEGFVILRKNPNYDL
Chain of UniProt P06454 (P06454 whole entry, looked up): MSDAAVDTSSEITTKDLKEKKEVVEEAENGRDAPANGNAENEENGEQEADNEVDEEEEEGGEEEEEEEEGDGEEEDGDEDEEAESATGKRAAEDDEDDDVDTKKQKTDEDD
Chain of UniProt Q92968 (Q92968 whole entry, looked up): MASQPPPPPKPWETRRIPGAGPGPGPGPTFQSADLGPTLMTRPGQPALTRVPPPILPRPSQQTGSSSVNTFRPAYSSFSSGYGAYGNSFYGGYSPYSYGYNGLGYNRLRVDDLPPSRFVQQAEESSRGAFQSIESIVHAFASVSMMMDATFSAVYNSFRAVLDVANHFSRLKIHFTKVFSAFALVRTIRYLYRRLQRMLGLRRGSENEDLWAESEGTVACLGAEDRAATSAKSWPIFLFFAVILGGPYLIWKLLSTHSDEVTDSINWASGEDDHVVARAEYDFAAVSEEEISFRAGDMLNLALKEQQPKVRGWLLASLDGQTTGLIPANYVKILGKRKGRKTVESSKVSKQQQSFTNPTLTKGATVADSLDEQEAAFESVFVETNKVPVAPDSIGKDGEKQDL

Target	log2 fold change [1]	log2 fold change [2]	log2 fold change [3]	log2 fold change [4]	log2 fold change (Nexturastat A)	log2 fold change (vemurafenib)	log2 fold change [5]	log2 fold change [6]	log2 fold change (givinostat)	log2 fold change (barasertib)	log2 fold change [7]	log2 fold change (volasertib)	log2 fold change [8]	log2 fold change (epoxomicin)	log2 fold change [9]	log2 fold change [10]	log2 fold change [11]	log2 fold change (rosiglitazone)	log2 fold change [12]	log2 fold change [13]
POLR2I (UniProt P36954)	-0.063	-0.011	-0.015	0.001	0.055	-0.086	-0.081	-0.057	-0.151	0.085	0.209	0.232	0.055	0.007	0.017	-0.208	-0.107	-0.107	-0.009	0.202
PEX13 (UniProt Q92968)	0.052	-0.101	0.033	-0.02	0.116	-0.033	0.033	-0.142	-0.034	0.044	-0.053	-0.049	-0.038	-0.009	0.076	0.047	0.019	0.021	0.02	-0.378
PTMA (UniProt P06454)	0.133	-0.041	0.053	0.213	-0.077	0.05	-0.044	-0.008	-0.022	-0.013	-0.167	0.112	-0.064	0.2	0.017	-0.009	-0.01	-0.032	-0.027	-0.052
PYGB (UniProt P11216)	-0.284 (active)	0.015	0.008	0.005	-0.074	0.009	-0.023	-0.044	0.012	0.001	-0.199	-0.572 (active)	0.036	-0.045	-0.203	0.023	0.012	-0.004	0.021	-0.071
PPP2R5C isoform 5 (UniProt Q13362)	0.001	-0.045	0.012	0.052	-0.171	0.066	0.038	0.032	0.059	0.018	-0.12	-0.429 (active)	0.019	0.06	-0.086	-0.009	-0.023	0.021	-0.027	-0.203
PRUNE1 (UniProt Q86TP1)	0.056	-0.014	-0.005	-0.028	0.161	0.129	0.036	0.022	0.056	0.105	-0.083	-0.417 (active)	0.067	0.012	-0.035	-0.024	-0.018	0.04	-0.079	-0.089
PRCP (UniProt P42785)	0	0.061	0.022	-0.002	0.072	0.008	0.01	-0.082	0.035	-0.008	-0.265 (active)	-0.291 (active)	-0.024	-0.002	0.037	0.008	0.014	0.019	0.024	-0.389 (active)
PSMD2 (UniProt Q13200)	0.005	0.012	-0.025	-0.064	0.024	-0.091	-0.014	0.136	-0.048	-0.057	0.049	0.089	-0.009	-0.365 (active)	0.011	0.07	-0.04	-0.024	0.021	0.055

— the supplement of paper PMC10849652
